Source: PubChem BioAssay (National Center for Advancing Translational Sciences (NCATS))
Hits are enriched below; roughly 3.9% of the tested compounds scored in any of these assays.
OvCa metastasis: inhibitors of ovarian cancer cell adhesion and invasion in omental model | Potency, µM (top dose mostly 45.8 µM), hits mostly inhibitors | hit rate 0.1% among 46,000 | SKOV3ip1-GFP adhesion/invasion on 3D omental model, fluorescence | AID 1963576; note: nearly all actives have a fitted effect of over 65% in size
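Adhesion/invasion was scored as fixed GFP-labeled SKOV3ip1 cell counts (488/509 nm), normalized to DMSO and tomatine controls. Cancer cells in serum-free medium, with four compound doses (0.36-46 umol/L), sat 2 hr at RT then 16 hr at 37 C on a 48 hr fibroblast/mesothelial/ECM culture.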
DRV1 agonist: GPR32 (DRV1) agonism, beta-arrestin recruitment. O75388. CHO-K1 GPR32 beta-arrestin PathHunter luminescence, 90 min; zero percent set by DMSO-only wells. activation, % at 76.9 µM. hit rate 2.5% among 48,000;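 active = activation of at least 60% and not above a set upper limit, about 1 call in 100 departs from these limits; inconclusive = activation of 40% to 60%, or above that upper limit; inactive = activation under 40%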
Target sequence (O75388 whole entry, looked up): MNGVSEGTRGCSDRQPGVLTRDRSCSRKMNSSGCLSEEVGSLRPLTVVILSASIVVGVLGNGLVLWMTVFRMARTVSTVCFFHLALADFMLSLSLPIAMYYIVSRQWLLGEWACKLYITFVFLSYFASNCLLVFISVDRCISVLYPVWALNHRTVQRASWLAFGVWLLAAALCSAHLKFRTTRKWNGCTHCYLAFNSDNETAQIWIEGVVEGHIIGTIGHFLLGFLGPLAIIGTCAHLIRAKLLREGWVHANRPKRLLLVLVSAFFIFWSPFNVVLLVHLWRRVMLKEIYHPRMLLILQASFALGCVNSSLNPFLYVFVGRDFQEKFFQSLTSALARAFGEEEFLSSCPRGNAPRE
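PathHunter enzyme-fragment complementation, CHO-K1 GPR32 stable line; 2,500 cells/well, overnight attach; cpd 90 min 37 °C 5% CO2; detection reagent 1 h RT; chemiluminescence. DMSO = EC0.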
NTMT1 inh: inhibitors of human N-terminal methyltransferase NTMT1; Q9BV86; NTMT1 MTase-Glo SAH luminescence, purified enzyme; Potency, µM (highest dose often 114 µM), most hits filed as inhibitors; hit rate 2.5% among 59,000; note: nearly all actives have a fitted effect of over 65% in size
FH mod: Identification of activators of human fumarate hydratase by quantitative high-throughput screening; Fumarate hydratase, mitochondrial (Homo sapiens), P07954; FH coupled MDH/diaphorase resazurin fluorescence, 15 min; Potency, µM (top dose mostly 79.9 µM), hits mostly inhibitors; hit rate 0.22% among 54,000; AID 1347055, 2019; note: the screen sought activators but most active calls are inhibition curves; nearly all actives have a fitted effect of over 45% in size
Numbers stand for hits; - = inactive; ? = inconclusive; . = no result shown; ! = repeats disagree; [ ] = another dose, or the depositor's remark. Unless noted, calls come from the whole dose curve; as a rule, active = well fitted curve in the direction sought with a large enough effect; inconclusive = small, poorly fitted or top-dose-only effect, or another doubt; inactive = no such curve, though single readings can be large; an effect the other way counts as inactive or inconclusive.

SMILES	OvCa metastasis	DRV1 agonist	NTMT1 inh	FH mod
Cc1ccccc1NS(=O)(=O)c1ccc2c(c1)NC(=O)CCS2	-	-	-	-
COc1ccc(CCNC(=O)CSc2cn(CCNC(=O)c3cccc(C(F)(F)F)c3)c3ccccc23)cc1OC	-	104	-	-
COc1ccc(-c2nc(CN3CCC(C(=O)NCCCN4CCN(c5ccccc5F)CC4)CC3)c(C)o2)cc1OC	7.1µM	-	-	-
NC1(C(=O)O)CC1	.	-	.	-
NC(=O)/C(=C/n1cnc(-c2cc(C(F)(F)F)cc(C(F)(F)F)c2)n1)c1cncnc1	.	.	-	.
COc1ccc(N2CCN(C(=O)C3CCN(Cc4nc(-c5ccc(Cl)cc5)oc4C)CC3)CC2)cc1	-	-	89µM	-
Cc1ccc(C)c(NC(=O)c2nc(S(=O)(=O)Cc3ccc(F)cc3)ncc2Cl)c1	11µM	-	-	-
O=C(Nc1cccc(C(F)(F)F)c1)C1CCN(c2nnc(-n3cccc3)s2)CC1	-	94	-	-
CCc1nnc(NC(=O)c2nc(S(=O)(=O)Cc3cccc(C)c3)ncc2Cl)s1	13µM	-	-	-
O=C(CC1N=C2c3ccccc3N=C(SCc3ccc(Cl)cc3)N2C1=O)NCCc1ccccc1 (configuration not stated)	-	73.8	-	?
Cc1noc(=O)c2ccc(NC(=O)C(O)(CC(C)(C)c3cccc4c3OCC4)C(F)(F)F)cc12 (configuration not stated)	.	.	-	-
CC1CCC23COC(=O)C2=CC(O)CC3C1(C)CCc1ccoc1 (configuration not stated)	.	.	-	-
Cc1ccccc1CCNC(=O)c1cc2ccccn2n1	-	-	.	.
CCN(CC)C(=O)Cn1c(=O)cc(C)c2c(C)nn(-c3cccc(Cl)c3C)c21	-	94.0	-	-
O=C(COc1ccccc1)Nc1nnc(SCc2cc(=O)c3ccccc3[nH]2)s1	-	?	-	-
Nc1ncnc2c1c(-c1ccc(Cl)cc1)nn2-c1cccc(-c2cnnn2Cc2cccc(-c3ccccc3)c2)c1	.	.	-	-
COc1ccc(C(=O)Nc2nc3ccccc3n2CCOc2ccc(Cl)cc2)cc1	-	-	-	?
Cc1ccc2nc(-c3ccc(Cl)c(NC(=O)c4cccnc4)c3)oc2c1	-	-	-	-
O=C(NOCC1CC1)c1ccc(F)c(F)c1Nc1ccc(I)cc1Cl	-	-	-	-
Cc1ccc(/C=C/c2onc(C)c2S(=O)(=O)N2CCC(C(=O)N3CCC(N(C)C(C)C)CC3)CC2)cc1	?	-	79.4µM	-
O=C(/C=C/c1ccc(C(F)(F)F)cc1)Nc1cccc([S+](=O)([O-])Nc2ccccc2F)c1	.	.	-	.
Cc1ccc(CCNC(=O)c2cc3ccccn3n2)cc1	-	111	.	.
CCc1ccc(CNC(=O)CSc2cc(=O)n(CC)c3ccccc23)cc1	-	61	-	-
COc1ccccc1-c1nnc(SCC(=O)c2ccc(F)cc2)n1-c1ccccc1	-	69.9	-	-
CCn1c(=O)cc(SCC(=O)NCc2ccc(OC)cc2OC)c2ccccc21	-	-	-	-
SMILES	OvCa metastasis	DRV1 agonist	NTMT1 inh	FH mod
CSc1ccc(CCNC(=O)c2cc3n(n2)CCCN(Cc2ccc(C)cc2)C3=O)cc1	-	-	-	-
CC1OC2OC(=O)C3(C)CC4C5(CO5)C5=CC(=O)OC(C)(C)C5=CC(=O)C4(C)C(C1=O)C23 (configuration not stated)	.	.	-	-
CNC(=O)Nc1ccc(-c2nc(N3CC4CCC(C3)O4)c3cnn(C4CCC5(CC4)OCCO5)c3n2)cc1	?	.	?	-
CCCN1C[C@H](CSC)C[C@@H]2c3cccc4[nH]cc(c34)C[C@H]21	.	79.4!	-	-
COc1ccc(NC(=O)c2nc(S(=O)(=O)Cc3ccc(C)cc3)ncc2Cl)cc1	?	-	-	-
Cc1ccc(Cl)cc1N1CCN(C(=O)C2CCN(Cc3nc(-c4ccc(Cl)cc4)oc3C)CC2)CC1	-	?	-	?
CC(C)(C)CC(=O)OCC(=O)[C@@]1(O)CC[C@H]2[C@@H]3CCC4=CC(=O)C=C[C@]4(C)[C@H]3[C@@H](O)C[C@@]21C	.	119	-	-
O=[N+]([O-])c1ccccc1NCc1ccc(O)c2ncccc12	.	.	-	.
Oc1cc(CNC(=S)/C=C/c2cc(O)c(O)c(Br)c2)cc(O)c1O	.	.	45µM	?
CCc1nnc(NC(=O)c2nc(S(=O)(=O)Cc3ccc(C)cc3)ncc2Cl)s1	?	-	-	-
CCN(CCCNC(=O)c1cc2c(=O)n(C)c3ccccc3c2s1)c1ccccc1	-	70	?	-
